Consider 32 compounds from PubChem BioAssay (Tox21).

Where “and” joins values, the source holds several entries; their conditions need not be identical. Identical values can stand only once. Inconclusive results are not listed. Where a call stands in place of a potency, no number is given. Calls of active or inactive are those of the source. Calls come from the whole dose curve; as a rule, active = well fitted cell-killing curve with a large enough effect in the repeat runs; inconclusive = weak or mixed curves, or effect the other way; inactive = no such curve, though single readings can be large or run the other way.
Note: nearly all actives have a fitted effect of over 50% in size.
Potency is the fitted concentration of half-maximal effect.

The first assay in a line: qHTS assay to identify small molecule agonists of the vitamin D receptor (VDR) signaling pathway - cell viability counter screen (AID 743224). The settings on record: VDR-bla HEK293T viability, CellTiter-Glo luminescence, 16 h; series mostly up to 62.6 µM. In outline:
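Cells: VDR-bla, 2,000/well, settled 4 h. Treatment: compounds in DMSO, 16 h, 37C/5% CO2. Readout: CellTiter-Glo luminescence after 30 min RT.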
For `Oc1ccc(C(=C(Cl)Cl)c2ccc(O)cc2)cc1`, the Potency is 48.9 µM (active).

Take `CC1CCC(C(C)C)C(OC(=O)c2ccccc2N)C1` (stereo unspecified): the Potency was 34.2 µM (active).

For the compound `CN(C)c1ccc(N=Nc2ccccc2)cc1`, the Potency result was “inactive”.

Regarding `CCCCCCCCCCCCCN1CC(C)OC(C)C1` (stereo unspecified), the Potency result was “inactive”.

As for `CCc1nn(C)c(C(=O)NCc2ccc(C(C)(C)C)cc2)c1Cl`, the Potency is 27.5 µM (active).

`CC(C)CC(C)(c1ccc(O)cc1)c1ccc(O)cc1`: the Potency is 49 µM (active).

Regarding `CCOP(=O)(NC(C)C)Oc1ccc(SC)c(C)c1` (stereo unspecified), the Potency result was “inactive”.

Consider `CCOCn1c(-c2ccc(Cl)cc2)c(C#N)c(Br)c1C(F)(F)F`, for which the Potency was 3.47 µM (active).

`C[C@H]1O[C@@H](O[C@H]2[C@@H](O)C[C@H](O[C@H]3[C@@H](O)C[C@H](O[C@H]4CC[C@@]5(C)[C@H](CC[C@@H]6[C@@H]5CC[C@]5(C)[C@@H](C7=CC(=O)OC7)CC[C@]65O)C4)O[C@@H]3C)O[C@@H]2C)C[C@H](O)[C@@H]1O`: the Potency was 15.6 nM (active) and 106 nM (active).

Regarding `O=c1ssc(Cl)c1Cl`, the Potency was 43.6 µM (active).

`CCCSP(=O)(OCC)SCCC`: the Potency result is “inactive”.

`O=[N+]([O-])O.O=[N+]([O-])O.[Cd]`: the Potency is 1.74 µM (active).

Turning to `N#CC(Cl)Cl`, the Potency result is “inactive”.

As for `N#CSCSC#N`, the Potency is 15.8 µM (active) and 17.2 µM (active).

Consider `CC[C@H](C)[C@H]1O[C@]2(C=C[C@@H]1C)C[C@@H]1C[C@@H](C/C=C(\C)[C@@H](O[C@H]3C[C@H](OC)[C@@H](O[C@H]4C[C@H](OC)[C@@H](O)[C@H](C)O4)[C@H](C)O3)[C@@H](C)/C=C/C=C3\CO[C@@H]4[C@H](O)C(C)=C[C@@H](C(=O)O1)[C@]34O)O2`, for which the Potency was 7.27 µM (active).

Take `Cc1c(Cl)c(=O)oc2cc(OP(=O)(OCCCl)OCCCl)ccc12`: the Potency entry is “inactive”.

Take `CCN(CC)C(=S)[S-].CCN(CC)C(=S)[S-].[Zn+2]`: the Potency is 0.217 µM (active).

As for `CCCCN(CCCC)C(=S)[S-].CCCCN(CCCC)C(=S)[S-].[Zn+2]`, the Potency is 5.49 µM (active).

Consider `CC1(c2ccc(Oc3ccccc3)cc2)OC(=O)N(Nc2ccccc2)C1=O` (stereo unspecified), for which the Potency was 17.5 µM (active).

For the compound `CC(C)CC(C)Nc1ccc(Nc2ccccc2)cc1` (stereo unspecified), the Potency is 38.3 µM (active).

`CN(C)C(=S)S`: the Potency was 50 µM (active) and 1.09 µM (active) and 9.77 µM (active).

On to `C[C@H]1CC[C@@H]2[C@@H](C)[C@H]3[C@H](C[C@H]4[C@@H]5CC=C6CC(O[C@@H]7O[C@H](CO)[C@H](O)[C@H](O[C@@H]8O[C@H](CO)[C@@H](O)[C@H](O)[C@H]8O)[C@H]7O[C@H]7O[C@@H](C)[C@H](O)[C@@H](O)[C@H]7O)CC[C@]6(C)[C@H]5CC[C@]34C)N2C1` (stereo partly specified), for which the Potency entry is “inactive”.

On to `COc1cc(C=O)cc2c1[C@H](COC(N)=O)[C@]1(OC(C)=O)ON2C[C@H]2[C@@H]1N2C(C)=O`, for which the Potency result was “inactive”.

Turning to `Cc1ccc(OP(=O)(Oc2ccccc2)Oc2ccccc2)cc1`, the Potency result is “inactive”.

With `COc1ccc(OC)c(CC(C)N)c1` (stereo unspecified), the Potency entry is “inactive”.

`CCOC(=O)OC1=C(c2cc(C)ccc2C)C(=O)NC12CCC(OC)CC2` (stereo unspecified): the Potency entry is “inactive”.

As to `CCCCCCCCCCCCCCCCCCn1cc[n+](C)c1`, the Potency was 9.72 µM (active).

`CCC(C)(C)C(=O)OC1=C(c2ccc(Cl)cc2Cl)C(=O)OC12CCCCC2`: the Potency result was “inactive”.

`c1ccc2c(c1)[nH]c1cnccc12`: the Potency entry was “inactive”.

For the compound `CCOP(=S)(OCC)OC(Cl)C(Cl)(Cl)Cl` (stereo unspecified), the Potency entry is “inactive”.

Regarding `Fc1cccc(Cl)c1CCl`, the Potency entry is “inactive”.

A further assay can be described thus: qHTS assay to identify small molecule antagonists of the vitamin D receptor (VDR) signaling pathway - cell viability counter screen (AID 743225). Conditions: VDR-bla HEK293T viability, CellTiter-Glo luminescence, 16 h; series mostly up to 61 µM. The method, boiled down:
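Parallel cytotoxicity test: VDR-UAS-bla HEK 293T, 3 nM (final) 1-alpha,25-dihydroxyvitamin D3 with test compound, 16 h, 37C. Endpoint is CellTiter-Glo luminescence in the same wells.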
Regarding `CC1CCC(C(C)C)C(OC(=O)c2ccccc2N)C1` (stereo unspecified), the Potency is 38.4 µM (active).

`CN(C)c1ccc(N=Nc2ccccc2)cc1`: the Potency result was “inactive”.

Take `CCCCCCCCCCCCCN1CC(C)OC(C)C1` (stereo unspecified): the Potency result is “inactive”.

On to `CCc1nn(C)c(C(=O)NCc2ccc(C(C)(C)C)cc2)c1Cl`, for which the Potency is 38.9 µM (active).

`C[C@H]1O[C@@H](O[C@H]2[C@@H](O)C[C@H](O[C@H]3[C@@H](O)C[C@H](O[C@H]4CC[C@@]5(C)[C@H](CC[C@@H]6[C@@H]5CC[C@]5(C)[C@@H](C7=CC(=O)OC7)CC[C@]65O)C4)O[C@@H]3C)O[C@@H]2C)C[C@H](O)[C@@H]1O`: the Potency was 8.8 nM (active) and 84.9 nM (active).

For the compound `O=[N+]([O-])O.O=[N+]([O-])O.[Cd]`, the Potency is 19.5 µM (active).

Regarding `N#CC(Cl)Cl`, the Potency result is “inactive”.

As for `CC[C@H](C)[C@H]1O[C@]2(C=C[C@@H]1C)C[C@@H]1C[C@@H](C/C=C(\C)[C@@H](O[C@H]3C[C@H](OC)[C@@H](O[C@H]4C[C@H](OC)[C@@H](O)[C@H](C)O4)[C@H](C)O3)[C@@H](C)/C=C/C=C3\CO[C@@H]4[C@H](O)C(C)=C[C@@H](C(=O)O1)[C@]34O)O2`, the Potency is 11.5 µM (active).

For the compound `Cc1c(Cl)c(=O)oc2cc(OP(=O)(OCCCl)OCCCl)ccc12`, the Potency entry is “inactive”.

As to `CCCCN(CCCC)C(=S)[S-].CCCCN(CCCC)C(=S)[S-].[Zn+2]`, the Potency was 11 µM (active).

As to `CC(C)CC(C)Nc1ccc(Nc2ccccc2)cc1` (stereo unspecified), the Potency was 48.2 µM (active).

For the compound `CN(C)C(=S)S`, the Potency entry is “inactive”.

Take `C[C@H]1CC[C@@H]2[C@@H](C)[C@H]3[C@H](C[C@H]4[C@@H]5CC=C6CC(O[C@@H]7O[C@H](CO)[C@H](O)[C@H](O[C@@H]8O[C@H](CO)[C@@H](O)[C@H](O)[C@H]8O)[C@H]7O[C@H]7O[C@@H](C)[C@H](O)[C@@H](O)[C@H]7O)CC[C@]6(C)[C@H]5CC[C@]34C)N2C1` (stereo partly specified): the Potency entry is “inactive”.

Regarding `COc1cc(C=O)cc2c1[C@H](COC(N)=O)[C@]1(OC(C)=O)ON2C[C@H]2[C@@H]1N2C(C)=O`, the Potency result was “inactive”.

For `COc1ccc(OC)c(CC(C)N)c1` (stereo unspecified), the Potency result was “inactive”.

Take `Cc1cc(N=Nc2ccccc2C)ccc1N`: the Potency entry was “inactive”.

As for `CCOC(=O)OC1=C(c2cc(C)ccc2C)C(=O)NC12CCC(OC)CC2` (stereo unspecified), the Potency entry is “inactive”.

On to `CCCCCCCCCCCCCCCCCCn1cc[n+](C)c1`, for which the Potency was 19.4 µM (active).

Consider `CCC(C)(C)C(=O)OC1=C(c2ccc(Cl)cc2Cl)C(=O)OC12CCCCC2`, for which the Potency entry is “inactive”.

As for `CCOP(=S)(OCC)OC(Cl)C(Cl)(Cl)Cl` (stereo unspecified), the Potency result was “inactive”.
